Where “and” joins values, the source holds several entries; their conditions need not be identical. Equal values may be shown once. Records with an inconclusive call do not appear. Calls of active or inactive are those of the source. Unless noted, calls come from the whole dose curve; as a rule, active = well fitted curve in the direction sought with a large enough effect; inconclusive = small, poorly fitted or top-dose-only effect, or another doubt; inactive = no such curve, though single readings can be large; an effect the other way counts as inactive or inconclusive.
What was measured:
[1] = qHTS Assay for Lipid Storage Modulators (AID 1519; calls by dose curve); settings: Drosophila S3 cells, BODIPY lipid droplet/cell ratio, laser cytometry, cells loaded with oleic acid
Outline: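 Cells seeded at 5,000 per well were treated with compounds over a concentration series and loaded with oleic acid (400 uM, as added). Lipid droplet fluorescence (488 nm excitation, 500-530 nm channel) was read by laser-scanning cytometry and normalized to 20 uM Triacsin C.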

[2] = target: Cytochrome P450 3A4 (Homo sapiens) (UniProt P08684); assay: qHTS Assay for Inhibitors and Substrates of Cytochrome P450 3A4 (AID 884); settings: recombinant CYP3A4, Luciferin-PPXE luminescence; series mostly up to 57.1 µM; note: nearly all actives have a fitted effect of over 50% in size; note: potency is the fitted concentration of half-maximal effect
Chain of Cytochrome P450 3A4 (Homo sapiens) (P08684 whole entry, looked up): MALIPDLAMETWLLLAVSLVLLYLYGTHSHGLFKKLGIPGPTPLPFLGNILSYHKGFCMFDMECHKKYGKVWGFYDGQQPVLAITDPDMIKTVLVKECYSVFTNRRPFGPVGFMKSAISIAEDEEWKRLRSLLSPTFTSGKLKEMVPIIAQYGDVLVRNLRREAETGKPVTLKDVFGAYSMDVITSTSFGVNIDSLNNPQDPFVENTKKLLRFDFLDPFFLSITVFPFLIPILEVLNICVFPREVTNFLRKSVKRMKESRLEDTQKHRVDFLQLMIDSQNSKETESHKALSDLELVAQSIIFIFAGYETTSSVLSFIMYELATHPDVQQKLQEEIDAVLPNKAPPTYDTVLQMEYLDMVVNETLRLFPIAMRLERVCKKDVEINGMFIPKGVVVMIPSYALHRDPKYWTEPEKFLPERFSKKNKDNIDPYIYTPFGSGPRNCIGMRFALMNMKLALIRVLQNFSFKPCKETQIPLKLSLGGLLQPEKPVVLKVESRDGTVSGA
Outline: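 20 nM human CYP3A4 with 25 uM Luciferin-PPXE (at KM) in 200 mM KPO4, preincubated 10 min with compound; NADPH regeneration started a 60 min RT reaction. Luciferin detected by luminescence, normalized to 57 uM ketoconazole as full inhibition.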

[3] = target: DNA dC->dU-editing enzyme APOBEC-3G (Homo sapiens) (UniProt Q9HC16); assay: qHTS for inhibitors of Vif-A3G interactions: Validation (AID 588379); settings: Vif-A3G protein interaction assay; series mostly up to 46.1 µM; note: 0% is about no effect
Chain of DNA dC->dU-editing enzyme APOBEC-3G (Homo sapiens) (Q9HC16 whole entry, looked up): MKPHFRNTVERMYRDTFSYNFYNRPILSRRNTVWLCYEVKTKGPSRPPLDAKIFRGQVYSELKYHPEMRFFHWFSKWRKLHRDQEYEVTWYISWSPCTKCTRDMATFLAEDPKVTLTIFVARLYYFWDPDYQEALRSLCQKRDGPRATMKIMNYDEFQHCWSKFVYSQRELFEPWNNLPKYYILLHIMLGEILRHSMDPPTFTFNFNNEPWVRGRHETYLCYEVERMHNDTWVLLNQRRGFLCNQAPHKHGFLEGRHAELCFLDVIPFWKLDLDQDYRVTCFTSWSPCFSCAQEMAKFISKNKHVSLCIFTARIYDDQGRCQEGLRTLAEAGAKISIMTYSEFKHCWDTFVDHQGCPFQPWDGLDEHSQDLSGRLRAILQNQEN
Outline: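 HeLa cells stably expressing Vif and A3G-eYFP, 700 cells/well, incubated overnight at 37 deg C, then exposed to compound overnight at 37 deg C. Inhibition of Vif-mediated degradation read as increased yellow fluorescence (Ex 488/Em 500-530) by laser-scanning cytometry.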

[4] = Primary qHTS for small molecule stabilizers of the endoplasmic reticulum resident proteome: Secreted ER Calcium Modulated Protein (SERCaMP) assay (AID 1508630); settings: SH-SY5Y GLuc-SERCaMP (Gaussia luciferase released on ER calcium loss) secretion, thapsigargin, luminescence; series mostly up to 38.4 µM; note: % is set by controls: 0 for no effect and ±100 for the full control effect
Outline: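 GLuc-SERCaMP-expressing SH-SY5Y cells, pretreated 16 h with compound, are challenged with thapsigargin to empty ER calcium stores; after 4 h, coelenterazine is added directly to the medium and luminescence is imaged.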

[5] = AP1 Signaling Pathway (AID 357; active = well fitted curve in either direction with a large enough effect, not every such curve was filed as active;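 note: ME-180 reporter cells stimulated with EGF at its EC50 level; % is set by controls: 0 for no effect and ±100 for the full control effect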); settings: ME-180 AP-1-bla reporter, EGF-induced, beta-lactamase ratio, 5 h; at 7.69 µM (top of the series) unless noted
Outline: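 In this screen, ME-180 cells in Opti-MEM with 0.5% dialyzed FBS received EC50 EGF and compound titrations for 5 h. AP-1 reporter beta-lactamase was detected via CCF4 ratio, giving AC50 for positive and negative modulators.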

[6] = target: Cytochrome P450 1A2 (Homo sapiens) (UniProt P05177); assay: p450-cyp1a2 (AID 410; calls by dose curve; note: potency is the fitted concentration of half-maximal effect); settings: recombinant CYP1A2, luciferin-ME demethylation, luminescence; series mostly up to 57 µM
Chain of Cytochrome P450 1A2 (Homo sapiens) (P05177 whole entry, looked up): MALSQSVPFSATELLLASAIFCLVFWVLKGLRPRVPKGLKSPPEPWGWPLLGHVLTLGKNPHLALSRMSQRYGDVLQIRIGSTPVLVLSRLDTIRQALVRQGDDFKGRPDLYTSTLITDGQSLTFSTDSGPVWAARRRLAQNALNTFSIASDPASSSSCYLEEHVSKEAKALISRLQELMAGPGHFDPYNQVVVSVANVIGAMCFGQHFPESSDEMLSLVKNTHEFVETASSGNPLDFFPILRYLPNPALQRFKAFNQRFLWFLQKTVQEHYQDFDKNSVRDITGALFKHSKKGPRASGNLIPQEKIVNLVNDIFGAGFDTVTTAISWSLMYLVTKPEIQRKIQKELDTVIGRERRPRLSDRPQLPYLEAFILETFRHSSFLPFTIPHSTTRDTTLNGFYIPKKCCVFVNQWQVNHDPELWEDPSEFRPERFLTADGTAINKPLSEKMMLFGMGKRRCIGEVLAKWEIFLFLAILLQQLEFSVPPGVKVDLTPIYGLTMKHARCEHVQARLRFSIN
Outline: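 Inhibition was calculated relative to 57 uM furafylline (full inhibition). The reaction used human CYP1A2 at 20nM with Luciferin-ME at its Km, 100uM, driven by an NADPH-regenerating system for 60 min at room temperature.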

[7] = NFAT Signaling Pathway (AID 444; active = well fitted curve in either direction with a large enough effect, not every such curve was filed as active;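 note: carbachol stimulus at about its EC50 of 1 µM final; % is set by controls: 0 for no effect and ±100 for the full control effect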); settings: Jurkat NFAT-bla M1, carbachol, beta-lactamase ratio, 5 h; at 7.69 µM (top of the series) unless noted
Outline: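 Jurkat cells with NFAT-driven β-lactamase reporter and co-expressed M1 receptor, stimulated with carbachol (final 1 uM, ~EC50), compound titration, 5 h at 37 °C. CCF4 loaded 1 h at RT; 460/530 nm ratio gave %activity and AC50.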

[8] = Stat Signaling Pathway (AID 446; active = well fitted curve in either direction with a large enough effect, not every such curve was filed as active;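 note: ME-180 cervical cancer cells given 40 pM IL-6 alongside compound; SIE-controlled beta-lactamase reporter measured as 460/530 nm FRET emission ratio; % is set by controls: 0 for no effect and ±100 for the full control effect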); settings: ME-180 SIE beta-lactamase reporter, IL-6 stimulated, 5 h; at 7.69 µM (top of the series) unless noted
Outline: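 Screening format detects activators and inhibitors alike: ME-180 SIE-bla cells stimulated at 40 pM IL-6 for 5 hrs with compound, then dual-emission beta-lactamase read at 405 nm excitation.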

[9] = target: Glucocorticoid receptor (Homo sapiens) (UniProt P04150); assay: GR-GFP Redistribution (AID 450;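 active = compounds whose dose series gives a full or clear partial fitted curve of increased nuclear translocation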; note: potency is the fitted concentration of half-maximal effect); settings: U2OS GR-GFP nuclear translocation, laser cytometry, 2 h
Chain of Glucocorticoid receptor (Homo sapiens) (P04150 whole entry, looked up, the tested form may be a part): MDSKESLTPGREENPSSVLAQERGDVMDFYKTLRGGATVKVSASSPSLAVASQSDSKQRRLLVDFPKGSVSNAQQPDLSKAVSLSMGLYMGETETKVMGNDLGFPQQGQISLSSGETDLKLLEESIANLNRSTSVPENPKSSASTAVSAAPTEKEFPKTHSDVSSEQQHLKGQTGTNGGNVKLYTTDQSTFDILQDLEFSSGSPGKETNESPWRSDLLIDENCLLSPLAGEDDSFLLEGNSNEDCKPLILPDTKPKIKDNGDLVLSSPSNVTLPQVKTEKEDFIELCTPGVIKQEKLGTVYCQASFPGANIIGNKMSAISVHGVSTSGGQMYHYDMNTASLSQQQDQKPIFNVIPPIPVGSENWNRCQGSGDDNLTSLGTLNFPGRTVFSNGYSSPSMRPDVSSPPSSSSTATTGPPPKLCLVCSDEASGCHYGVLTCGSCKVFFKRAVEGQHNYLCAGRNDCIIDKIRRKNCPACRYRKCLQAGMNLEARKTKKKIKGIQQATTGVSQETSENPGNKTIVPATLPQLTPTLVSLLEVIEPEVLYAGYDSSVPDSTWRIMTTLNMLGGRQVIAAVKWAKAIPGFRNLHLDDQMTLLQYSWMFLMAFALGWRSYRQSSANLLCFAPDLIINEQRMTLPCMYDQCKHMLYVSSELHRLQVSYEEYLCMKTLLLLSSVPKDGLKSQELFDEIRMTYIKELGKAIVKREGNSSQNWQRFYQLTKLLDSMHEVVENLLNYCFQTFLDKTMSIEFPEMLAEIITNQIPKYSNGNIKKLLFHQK

[10] = target: Glucocorticoid receptor (Homo sapiens) (UniProt P04150); assay: GR-EFC Redistribution (AID 451; calls by dose curve; note: potency is the fitted concentration of half-maximal effect); settings: CHO-K1 GR-EFC translocation, beta-gal luminescence, 2 h
Outline: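 CHO-K1 cells expressing nuclear EA and GR-ED fragments of b-gal; compounds titrated up to 46 uM final, 2 h at 37 C. GR nuclear translocation read as complemented b-gal luminescence after 1 h RT detection.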

[11] = target: Mitogen-activated protein kinase 10 (Mus musculus) (UniProt Q61831); assay: JNK3 AlphaScreen Assay (AID 530; active = well fitted curve in either direction with a large enough effect, not every such curve was filed as active); settings: JNK3 lysate, c-Jun phosphorylation; series mostly up to 57.1 µM
Outline: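 qHTS format: compounds tested as titrations against IL-1beta/TNF-alpha-activated HepG2 lysate JNK3 with biotin-GST-cJun substrate and 10 uM ATP at room temperature. Loss of anti-phospho-cJun AlphaScreen signal indicates inhibition.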

[12] = Confirmation and Secondary Assay for Modulators of Hemoglobin Beta Chain Splicing at IVS2 654 locus (AID 910); settings: HeLa EGFP-654 splicing reporter, GFP fluorescence, 48 h; series mostly up to 38.3 µM;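 note: HeLa cells stably carrying EGFP split by mutant beta-globin IVS2-654 intron; % of control where 0% means no effect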
Outline: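 HeLa cells stably expressing EGFP interrupted by β-globin IVS2-654 intron, seeded overnight in Opti-MEM/2% FCS, then treated 2 days at 37 °C. Restored splicing read as total peak GFP intensity per well by laser scanning cytometry (488 nm excitation, 500–520 nm emission); 500 nM antisense PNA as control.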

[13] = Confirmation and Secondary Assay for Modulators of Hemoglobin Beta Chain Splicing at IVS2 705 locus (AID 930); settings: HeLa EGFP-705 splicing reporter, GFP fluorescence, 48 h; series mostly up to 38.3 µM;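 note: HeLa cells stably expressing the EGFP-705 splicing reporter; GFP fluorescence per well restored by corrected splicing of the IVS2-705 intron in EGFP; % of control where 0% means no effect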
Outline: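 Per-well GFP, captured at 1 x 8 µm resolution with 488 nm excitation, served as the read-out for HeLa EGFP-705 cells incubated 2 days with test compound versus DMSO.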

[14] = target: Ubiquitin carboxyl-terminal hydrolase 1 (Homo sapiens) (UniProt O94782); assay: Inhibitors of USP1/UAF1: Pilot qHTS (AID 504865); settings: purified USP1/UAF1, Ub-rhodamine cleavage fluorescence; series mostly up to 54.9 µM;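 note: rhodamine fluorescence freed from ubiquitin-rhodamine substrate followed over time; top concentration of the series differs between compounds; % is set by controls: 0 for no effect and ±100 for the full control effect; nearly all actives have a fitted effect of over 35% in size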
Chain of Ubiquitin carboxyl-terminal hydrolase 1 (Homo sapiens) (O94782 whole entry, looked up): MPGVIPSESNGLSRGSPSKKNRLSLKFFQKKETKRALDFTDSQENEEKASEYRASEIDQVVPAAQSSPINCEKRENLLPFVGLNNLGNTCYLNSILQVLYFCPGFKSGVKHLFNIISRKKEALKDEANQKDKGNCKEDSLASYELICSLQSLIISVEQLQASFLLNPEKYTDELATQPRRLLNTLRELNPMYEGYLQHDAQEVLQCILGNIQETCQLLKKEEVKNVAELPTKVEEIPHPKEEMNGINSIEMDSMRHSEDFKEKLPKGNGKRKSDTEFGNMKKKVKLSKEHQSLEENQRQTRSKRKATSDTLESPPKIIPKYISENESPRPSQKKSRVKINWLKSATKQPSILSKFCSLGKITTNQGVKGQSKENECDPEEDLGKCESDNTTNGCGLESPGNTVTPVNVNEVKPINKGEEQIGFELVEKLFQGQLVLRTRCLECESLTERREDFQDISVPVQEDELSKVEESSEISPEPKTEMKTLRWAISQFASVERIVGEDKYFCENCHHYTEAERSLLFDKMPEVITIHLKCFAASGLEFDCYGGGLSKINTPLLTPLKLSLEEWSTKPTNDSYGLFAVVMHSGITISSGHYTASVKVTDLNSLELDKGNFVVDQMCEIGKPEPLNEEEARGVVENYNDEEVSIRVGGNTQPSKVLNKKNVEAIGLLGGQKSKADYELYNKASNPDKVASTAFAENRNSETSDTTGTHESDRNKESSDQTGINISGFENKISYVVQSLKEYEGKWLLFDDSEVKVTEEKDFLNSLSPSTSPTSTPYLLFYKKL
Outline: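 Enzyme-free wells gave the negative control, while test wells held 1nM USP1/UAF1 preincubated with compound for 15 min at room temperature. Ub-Rho at 150nM final started the reaction, and fluorescence at 480/540 nm was recorded kinetically.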

[15] = target: Lysosomal acid glucosylceramidase (Homo sapiens) (UniProt P04062); assay: Glucocerebrosidase-p2 (AID 348; in the data active = potency below about 10 µM; note: potency is the fitted concentration of half-maximal effect); settings: purified GBA, blue fluorogenic substrate, 40 min
Outline: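 Compounds titrated from 0.6 nM upwards against 0.2 nM enzyme in pH 5.9 citric acid/KH2PO4, taurocholate, tween-20; blue fluorogenic substrate 80 uM, 40 min room temperature, stopped and read Ex 365/Em 440 for AC50.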

[16] = target: 3',5'-cyclic-AMP phosphodiesterase 4B (Homo sapiens) (UniProt Q07343); assay: qHTS Assay for Inhibitors of PDE-IV (AID 607; active = well fitted activation curve with a large enough effect in the main read-out, with a control signal flat, not every such curve was filed as active; note: % of control where 0% means no effect); settings: HEK293 ACTOne CNG channel cells, membrane potential fluorescence; series mostly up to 22.9 µM
Outline: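 The readout is membrane depolarisation from a cAMP-sensing CNG channel, detected with a potential dye at ex 535/em 590. Cells were HEK293-derived (endogenous PDE-IV) at 1000 cells/well, titrated up to 22.9 uM final.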

[17] = target: Cytochrome P450 3A4 (Homo sapiens) (UniProt P08684); assay: qHTS Assay for Activators of Cytochrome P450 3A4 (AID 885); settings: recombinant CYP3A4, Luciferin-PPXE luminescence, 60 min; series mostly up to 57.1 µM; note: nearly all actives have a fitted effect of over 65% in size
Outline: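 Steps: enzyme/substrate mix dispensed; compound added, 10 min RT; NADPH regeneration solution added, 60 min RT; luciferin detection buffer stops reaction; 20 min later luminescence measured.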

[18] = target: Cytochrome P450 2C19 (Homo sapiens) (UniProt P33261); assay: qHTS Assay for Inhibitors and Substrates of Cytochrome P450 2C19 (AID 899); settings: recombinant CYP2C19, luciferin-H EGE luminescence; series mostly up to 57.1 µM; note: potency is the fitted concentration of half-maximal effect; nearly all actives have a fitted effect of over 60% in size
Outline: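 Luminescent read-out of luciferin formed from Luciferin-H EGE (10uM, equal to KM). Enzyme 5nM in 50mM KPO4; compound added, 10 min at 37C, then NADPH regenerating system for 60 min at 37C. Full inhibition defined by 57uM ketoconazole.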

[19] = target: Dual specificity protein kinase CLK4 (Homo sapiens) (UniProt Q9HAZ1); assay: qHTS Assay for Inhibitors of CDC-like Kinase 4 (Kinase-Glo Assay) (AID 1770); settings: recombinant Clk4, Kinase-Glo ATP depletion luminescence; series mostly up to 66.7 µM; note: potency is the fitted concentration of half-maximal effect; nearly all actives have a fitted effect of over 65% in size
Outline: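 Clk4 25 nM, RS peptide 100 uM, ATP 1 uM, pH 7.5 Tris, 10 mM MgCl2, 2.5 mM DTT; 4.5 h RT; ATP depletion read by Kinase-Glo luminescence.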

[20] = target: Dual specificity protein kinase CLK4 (Homo sapiens) (UniProt Q9HAZ1); assay: qHTS Assay for Inhibitors of CDC-like Kinase 4 (ADP-Glo Assay) (AID 1771); settings: recombinant CLK4, ADP-Glo luminescence; series mostly up to 80 µM; note: potency is the fitted concentration of half-maximal effect; nearly all actives have a fitted effect of over 70% in size
Outline: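 Kinase reaction: Clk4 at 25 nM, RS repeat peptide substrate at 100 uM, ATP at 1 uM, 1 hr, room temperature. Product ADP detected as luciferase signal via ADP-Glo.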

[21] = target: Rap guanine nucleotide exchange factor 3 (Homo sapiens) (UniProt O95398); assay: Confirmatory qHTS for antagonist of cAMP-regulated guanine nucleotide exchange factor 3 (EPAC1) (AID 1645880); settings: EPAC1 Rap1B-BODIPY-GDP exchange, fluorescence; series mostly up to 115 µM;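 note: plate controls were DMSO only for no effect and full effect of the ATA control for full effect; nearly all actives have a fitted effect of over 55% in size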
Chain of Rap guanine nucleotide exchange factor 3 (Homo sapiens) (O95398 whole entry, looked up): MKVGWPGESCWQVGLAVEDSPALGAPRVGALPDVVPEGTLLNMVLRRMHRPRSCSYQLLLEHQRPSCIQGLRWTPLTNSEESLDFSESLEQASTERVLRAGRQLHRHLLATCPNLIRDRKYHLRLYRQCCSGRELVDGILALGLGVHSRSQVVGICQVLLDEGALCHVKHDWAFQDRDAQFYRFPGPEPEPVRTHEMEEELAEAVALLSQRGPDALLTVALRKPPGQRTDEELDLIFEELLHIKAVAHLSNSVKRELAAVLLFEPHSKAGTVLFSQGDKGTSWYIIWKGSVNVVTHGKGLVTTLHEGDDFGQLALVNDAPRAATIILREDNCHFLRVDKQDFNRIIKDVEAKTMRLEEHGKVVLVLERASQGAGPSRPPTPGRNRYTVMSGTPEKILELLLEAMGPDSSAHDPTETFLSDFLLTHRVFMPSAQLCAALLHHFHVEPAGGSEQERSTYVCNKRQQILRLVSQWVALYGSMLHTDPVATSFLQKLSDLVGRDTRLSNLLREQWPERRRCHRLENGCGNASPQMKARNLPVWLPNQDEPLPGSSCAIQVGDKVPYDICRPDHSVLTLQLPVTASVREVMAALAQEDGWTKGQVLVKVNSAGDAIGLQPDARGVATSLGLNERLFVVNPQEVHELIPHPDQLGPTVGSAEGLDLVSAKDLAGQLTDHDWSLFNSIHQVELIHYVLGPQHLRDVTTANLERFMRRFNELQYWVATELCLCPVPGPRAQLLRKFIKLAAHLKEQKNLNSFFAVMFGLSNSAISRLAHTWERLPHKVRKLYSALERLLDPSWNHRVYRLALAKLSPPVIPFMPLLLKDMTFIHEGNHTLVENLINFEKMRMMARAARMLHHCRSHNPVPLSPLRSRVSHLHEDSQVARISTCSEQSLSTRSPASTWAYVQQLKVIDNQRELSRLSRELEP
Outline: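 Nucleotide exchange uses 100 nM EPAC1, 250 nM RAP1B-BODIPY-GDP and 50 uM GDP, with compounds in a concentration-titration series. After 5 min at room temperature, fluorescence (480 nm ex/540 nm em) is read every 5 min for 30 min. Data are normalized to control ATA and DMSO.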

[22] = target: Rap guanine nucleotide exchange factor 3 (Homo sapiens) (UniProt O95398); assay: Confirmatory qHTS for agonist of cAMP-regulated guanine nucleotide exchange factor 3 (EPAC1) (AID 1645881); settings: EPAC1 Rap1B BODIPY-GDP exchange fluorescence; series mostly up to 154 µM;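 note: EPAC1 catalysed release of BODIPY-GDP from Rap1B seen as fluorescence loss; 100% = effect of cAMP agonist control; nearly all actives have a fitted effect of over 75% in size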
[23] = target: Rap guanine nucleotide exchange factor 4 (Homo sapiens) (UniProt Q8WZA2); assay: Confirmatory qHTS for agonist of cAMP-regulated guanine nucleotide exchange factor 4 (EPAC2) (AID 1645884); settings: EPAC2 GEF activity, Rap1B-BODIPY-GDP fluorescence; series mostly up to 154 µM;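 note: nucleotide exchange releases bodipy-GDP from Rap1 and this lowers its fluorescence; % is set by controls: 0 for no effect and ±100 for the full control effect; nearly all actives have a fitted effect of over 65% in size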
Chain of Rap guanine nucleotide exchange factor 4 (Homo sapiens) (Q8WZA2 whole entry, looked up): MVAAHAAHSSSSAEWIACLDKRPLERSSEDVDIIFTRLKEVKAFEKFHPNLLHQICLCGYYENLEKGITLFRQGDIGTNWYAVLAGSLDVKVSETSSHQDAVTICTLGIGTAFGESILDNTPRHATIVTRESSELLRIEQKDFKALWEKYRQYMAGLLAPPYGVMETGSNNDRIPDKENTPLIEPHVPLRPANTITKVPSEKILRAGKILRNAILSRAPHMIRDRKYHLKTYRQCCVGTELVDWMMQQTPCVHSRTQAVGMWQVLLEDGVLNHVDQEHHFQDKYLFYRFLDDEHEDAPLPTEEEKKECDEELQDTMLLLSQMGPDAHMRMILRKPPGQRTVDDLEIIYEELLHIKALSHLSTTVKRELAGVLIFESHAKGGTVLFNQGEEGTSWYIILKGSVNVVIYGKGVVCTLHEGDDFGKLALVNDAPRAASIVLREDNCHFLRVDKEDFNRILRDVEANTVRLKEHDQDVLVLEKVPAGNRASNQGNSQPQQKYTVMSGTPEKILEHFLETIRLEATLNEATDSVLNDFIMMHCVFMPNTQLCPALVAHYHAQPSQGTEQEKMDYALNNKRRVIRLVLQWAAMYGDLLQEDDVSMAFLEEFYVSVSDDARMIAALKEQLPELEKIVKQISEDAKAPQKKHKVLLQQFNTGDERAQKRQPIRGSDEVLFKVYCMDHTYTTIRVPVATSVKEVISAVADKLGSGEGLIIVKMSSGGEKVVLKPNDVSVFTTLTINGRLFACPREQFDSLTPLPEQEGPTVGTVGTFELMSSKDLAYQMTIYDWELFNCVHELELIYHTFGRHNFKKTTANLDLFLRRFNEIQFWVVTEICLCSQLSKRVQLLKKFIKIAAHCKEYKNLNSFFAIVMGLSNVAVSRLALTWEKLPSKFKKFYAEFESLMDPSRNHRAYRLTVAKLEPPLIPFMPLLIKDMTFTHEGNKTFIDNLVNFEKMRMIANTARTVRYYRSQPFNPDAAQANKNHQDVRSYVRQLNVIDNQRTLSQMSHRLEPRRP

[24] = target: Rap guanine nucleotide exchange factor 4 (Homo sapiens) (UniProt Q8WZA2); assay: Confirmatory qHTS for antagonist of cAMP-regulated guanine nucleotide exchange factor 4 (EPAC2) (AID 1645885); settings: EPAC2 Rap1B-BODIPY-GDP exchange fluorescence, biochemical; series mostly up to 114 µM; note: % is set by controls: 0 for no effect and ±100 for the full control effect; nearly all actives have a fitted effect of over 25% in size
[25] = target: Cytochrome P450 2C9 (Homo sapiens) (UniProt P11712); assay: qHTS Assay for Inhibitors and Substrates of Cytochrome P450 2C9 (AID 883); settings: recombinant CYP2C9, luciferin-H luminescence, 60 min; series mostly up to 57.1 µM; note: % is set by controls: 0 for no effect and ±100 for the full control effect; nearly all actives have a fitted effect of over 60% in size
Outline: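 10nM CYP2C9 + 100uM Luciferin-H (=KM), 25mM KPO4; cpd 10 min 37C; NADPH regen, 60 min 37C; stop/detect with P450 Glo-Buffer 20 min; luminescence. Norm. to 57uM sulphaphenazole as full inhibition.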

[26] = measured here: cell count channel max response
[27] = measured here: lipid channel max response

Nc1ccc(C(=O)O)c(O)c1 (tested in a mixture with another compound)
inactive: activity change, negative = inhibition ([1]; at 57.5 µM (top of the series)) 15.3%
6.65%: max response [1, 26]
22.7%: max response [1, 27]

OC[C@H]1O[C@@H](n2cnc3c(NCc4ccco4)ncnc32)[C@H](O)[C@@H]1O
inactive: Potency [2] | outcome [3] | outcome [4]

CC(=O)Oc1ccccc1C(=O)Oc1ccccc1C(=O)O
-2.66% and 0.474%: max response [1, 26]
active: Potency [6] 12.6 µM
inactive: activity change, negative = inhibition [5] 6.88% [at 17.2 µM] | activity change, negative = inhibition [7] 3.91% [at 17.2 µM] | activity, negative = inhibition [8] 8.87% [at 17.2 µM] | Potency [9] > 20.6 µM | Potency [10] > 20.6 µM | Potency [11] | Potency [2] | Potency [12] | outcome [13] | activity change, negative = inhibition ([1]; at 25.7 µM (top of the series)) -1.86% | activity change, negative = inhibition ([1]; at 57.5 µM (top of the series)) -0.43% | Potency [14]
-5.13% and 0.698%: max response [1, 27]

Nc1ncnc2c1ncn2C1OC(CO)C(O)C1O (stereo unspecified)
31.9% and 67.8%: max response [1, 27]
inactive: activity change, negative = inhibition ([1]; at 57.5 µM (top of the series)) 9.6% and 14.7%
19.8% and 38.9%: max response [1, 26]

COc1cccc(-c2cc(NCCc3c[nH]c4ccc(OC)cc34)ncn2)c1
8.88%: max response [1, 26]
inactive: Potency [15] > 11.4 µM | activity change, negative = inhibition [5] -7.38% | activity change, negative = inhibition [7] -9.49% | activity, negative = inhibition [8] -5.09% | Potency [9] > 46 µM | Potency [10] > 46 µM | Potency [16] | Potency [17] | activity change, negative = inhibition ([1]; at 57.5 µM (top of the series)) 7.02% | Potency [14] | Potency [21] | Potency [22] | Potency [23] | Potency [24]
13.2%: max response [1, 27]
active: Potency [6] 0.794 µM | Potency [2] 7.94 µM | Potency [18] 0.501 µM | Potency [19] 4.47 µM | Potency [20] 12.6 µM

CC(C)CN1CCCC2(CCN(C(=O)c3ccco3)CC2)C1
inactive: activity change, negative = inhibition [5] -0.809% | activity, negative = inhibition [8] 2.64% | Potency [10] > 46 µM | Potency [11] | Potency [16] | Potency [25] | Potency [17] | outcome [4]

C/C(=C\COc1cc(=O)[nH]c2ccccc12)CCC(O)C(C)(C)O (stereo unspecified)
inactive: Potency [2] | outcome [3] | outcome [4]

From PubChem BioAssay (NCATS)
